Source: article PMC5540273 (PLoS ONE, 2017)

Key:
Conditions in all cases: concentration: 1 μM,replicates: in singlicate; n = 1
CAMK1 = tested on: CAMK1
CAMK2A = tested on: CAMK2A
CAMK2B = tested on: CAMK2B
CAMK2D = tested on: CAMK2D
CAMK2G = tested on: CAMK2G
CAMK4 = tested on: CAMK4
CAMKK1 = tested on: CAMKK1
CAMKK2 = tested on: CAMKK2
CASK = tested on: CASK
CDC2L1 = tested on: T1, CDC2L1
T1 construct: gene CDK11B

CDC2L2 = tested on: CDC2L2
CDC2L5 = tested on: T2, CDC2L5
T2 construct: gene CDK13

CDK11 = tested on: T3, CDK11
T3 construct: gene CDK19

CDK2 = tested on: CDK2
CDK3 = tested on: CDK3
CDK4-cyclinD1 = tested on: CDK4-cyclinD1
CDK4-cyclinD3 = tested on: CDK4-cyclinD3
CDK4 = tested on: CDK4
CDK5 = tested on: CDK5
CDK7 = tested on: CDK7
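Note: KINOMEscan kinase panel screen.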

Row | SMILES | %Inh (CAMK1) [%] | %Inh (CAMK2A) [%] | %Inh (CAMK2B) [%] | %Inh (CAMK2D) [%] | %Inh (CAMK2G) [%] | %Inh (CAMK4) [%] | %Inh (CAMKK1) [%] | %Inh (CAMKK2) [%] | %Inh (CASK) [%] | %Inh (CDC2L1) [%] | %Inh (CDC2L2) [%] | %Inh (CDC2L5) [%] | %Inh (CDK11) [%] | %Inh (CDK2) [%] | %Inh (CDK3) [%] | %Inh (CDK4-cyclinD1) [%] | %Inh (CDK4-cyclinD3) [%] | %Inh (CDK4) [%] | %Inh (CDK5) [%] | %Inh (CDK7) [%]
1 | O=C(Nc1cccc(Oc2ccc3nccn3n2)c1)Nc1cccc(C(F)(F)F)c1 | 5 | 0 | 0 | 0 | 0 | 0 | 5 | 0 | 26 | 1 | 6 | 13 | 98.7 | 0 | 32 | 33 | 0 | 0 | 0 | 0
2 | C[C@@H](Oc1cc(-n2cnc3ccc(-c4ccncc4)cc32)sc1C(N)=O)c1ccccc1Cl [GSK483724] | 40 | 15 | 0 | 31 | 37 | 0 | 34 | 59 | 14 | 0 | 7 | 0 | 73 | 30 | 36 | 0 | 0 | 27 | 1 | 0
3 | COc1cc2c(Nc3ccc(NC(=O)c4ccccc4)cc3)ncnc2cc1OCCCN1CCOCC1 [GSK301329] | 40 | 0 | 0 | 0 | 1 | 0 | 0 | 0 | 17 | 0 | 7 | 0 | 0 | 0 | 2 | 0 | 0 | 7 | 0 | 24
4 | Cc1cccc(-c2nc(Nc3ccncc3)c3sccc3n2)n1 [GW869641] | 24 | 3 | 9 | 14 | 18 | 0 | 11 | 23 | 21 | 6 | 0 | 11 | 8 | 3 | 0 | 0 | 24 | 23 | 14 | 44
5 | Nc1nccc(-c2ccc3c(N)n[nH]c3c2)n1 [GSK1034945] | 11 | 0 | 5 | 0 | 0 | 0 | 1 | 8 | 6 | 0 | 4 | 0 | 37 | 0 | 13 | 0 | 0 | 1 | 0 | 0
6 | NC(=O)Nc1sc(-c2ccc(F)cc2)cc1C(N)=O [GW789449] | 12 | 0 | 0 | 2 | 0 | 0 | 12 | 7 | 15 | 0 | 0 | 14 | 0 | 0 | 17 | 30 | 0 | 0 | 0 | 19
7 | COc1cccc(C2=C(Nc3cccc(Cl)c3)C(=O)NC2=O)c1 [SB-341556] | 1 | 22 | 0 | 14 | 27 | 0 | 3 | 4 | 43 | 0 | 0 | 0 | 0 | 7 | 4 | 0 | 14 | 0 | 0 | 14
8 | Cn1ccc2ncnc(Oc3ccc(NC(=O)Nc4cnn(C(C)(C)C)c4)c(Cl)c3)c21 | 9 | 0 | 17 | 0 | 2 | 7 | 0 | 0 | 10 | 0 | 0 | 45 | 99.6 | 0 | 0 | 0 | 0 | 0 | 2 | 27
9 | Cc1ccc2c(-c3ccnc(Nc4ccc(C(F)(F)F)cc4)n3)cnn2n1 [GW819776] | 0 | 0 | 0 | 0 | 0 | 0 | 19 | 0 | 21 | 0 | 0 | 0 | 0 | 15 | 13 | 0 | 0 | 16 | 0 | 47
10 | COC(=O)Nc1nc2cc(Oc3ccc(NC(=O)Nc4cc(C(F)(F)F)ccc4Cl)cc3)ccc2[nH]1.Cl [GW697465] | 5 | 0 | 0 | 0 | 7 | 0 | 2 | 0 | 0 | 0 | 12 | 6 | 66 | 37 | 10 | 20 | 0 | 50 | 0 | 89
11 | O=C(Nc1ccccc1)c1cccc(Oc2ccc3nccn3n2)c1 | 0 | 0 | 12 | 14 | 0 | 0 | 6 | 0 | 8 | 96 | 28 | 0 | 0 | 0 | 15 | 11 | 6 | 22 | 0 | 12
12 | O=C(NOCC1CC1)c1cc(Br)c(F)c(F)c1Nc1ccc(I)cc1Cl | 0 | 0 | 0 | 0 | 0 | 0 | 0 | 0 | 0 | 0 | 0 | 0 | 0 | 0 | 14 | 0 | 17 | 14 | 0 | 0
13 | O=C(Nc1cccc(C(F)(F)F)c1)c1cccc(Oc2ccc3nccn3n2)c1 | 1 | 0 | 0 | 0 | 0 | 0 | 8 | 0 | 17 | 1 | 3 | 0 | 0 | 11 | 22 | 18 | 19 | 0 | 0 | 0
14 | CCCC(=O)Nc1n[nH]c2ncccc12 [SB-601436] | 0 | 13 | 0 | 0 | 0 | 0 | 0 | 0 | 0 | 0 | 0 | 0 | 0 | 0 | 1 | 0 | 0 | 0 | 0 | 0
15 | O=C(Nc1ccc(Oc2ccc3nc(NC(=O)C4CC4)cn3n2)c(F)c1)c1cccn(-c2ccccc2)c1=O | 5 | 1 | 0 | 3 | 2 | 21 | 11 | 1 | 3 | 13 | 6 | 0 | 28 | 0 | 39 | 0 | 0 | 0 | 0 | 0
16 | CC(=O)Nc1nc2cnc(Nc3cc(NC(=O)c4cccc(CC(C)(C)C#N)c4)ccc3C)nc2s1 | 4 | 0 | 0 | 7 | 14 | 0 | 21 | 11 | 0 | 16 | 16 | 66 | 79 | 15 | 0 | 1 | 15 | 45 | 14 | 36
17 | CC(=O)Nc1ccc(-c2cc3ncnc(SCC(=O)O)c3s2)cc1 | 0 | 55 | 58 | 21 | 18 | 23 | 90.6 | 92.3 | 8 | 9 | 17 | 0 | 26 | 12 | 4 | 16 | 31 | 0 | 14 | 40

Row | SMILES | %Inh (CAMK1) [%] | %Inh (CAMK2A) [%] | %Inh (CAMK2B) [%] | %Inh (CAMK2D) [%] | %Inh (CAMK2G) [%] | %Inh (CAMK4) [%] | %Inh (CAMKK1) [%] | %Inh (CAMKK2) [%] | %Inh (CASK) [%] | %Inh (CDC2L1) [%] | %Inh (CDC2L2) [%] | %Inh (CDC2L5) [%] | %Inh (CDK11) [%] | %Inh (CDK2) [%] | %Inh (CDK3) [%] | %Inh (CDK4-cyclinD1) [%] | %Inh (CDK4-cyclinD3) [%] | %Inh (CDK4) [%] | %Inh (CDK5) [%] | %Inh (CDK7) [%]
18 | Cc1ccc(Nc2ccnc(Nc3ccc4c(c3)CS(=O)(=O)C4)n2)cc1O.Cl [GW579362] | 62 | 0 | 0 | 29 | 42 | 0 | 24 | 31 | 12 | 44 | 46 | 0 | 0 | 89 | 77 | 88 | 73 | 43 | 95 | 23
19 | Cc1ccc(C(=O)Nc2ccc(Oc3ccc4nc(NC(=O)C5CC5)cn4c3)c(F)c2)c(=O)n1-c1ccccc1 | 0 | 0 | 0 | 0 | 3 | 10 | 11 | 10 | 12 | 0 | 7 | 0 | 88 | 1 | 36 | 21 | 0 | 0 | 0 | 76
20 | CN(c1cccc(CNc2nc(Nc3ccc4c(c3)CC(=O)N4)ncc2C(F)(F)F)c1)S(C)(=O)=O | 0 | 0 | 0 | 7 | 0 | 0 | 15 | 16 | 7 | 0 | 7 | 0 | 0 | 6 | 22 | 22 | 0 | 0 | 31 | 53
21 | CC(=O)c1c(-c2ccncc2)[nH]c(-c2ccncc2)c1C [GW493036] | 26 | 0 | 0 | 0 | 0 | 0 | 0 | 0 | 25 | 0 | 4 | 0 | 13 | 31 | 53 | 0 | 38 | 0 | 0 | 96.2
22 | C[C@@H]1CNc2c(sc3ccc4nc(-c5ccncc5)ccc4c23)C(=O)N1 | 19 | 25 | 23 | 22 | 14 | 13 | 27 | 47 | 0 | 4 | 2 | 0 | 25 | 0 | 0 | 0 | 2 | 0 | 11 | 77
23 | COc1cc(Nc2nccc(N3CCC(NC(=O)c4cccc(C#N)c4)C3)n2)cc(OC)c1OC (stereo not drawn) [GSK1379751] | 3 | 0 | 0 | 0 | 17 | 0 | 0 | 3 | 3 | 0 | 36 | 0 | 12 | 0 | 0 | 5 | 0 | 27 | 0 | 0
24 | Cc1cccc2c(-c3ccncc3)c(-c3ccc(F)cc3)nn12.Cl [GW461487] | 0 | 0 | 0 | 29 | 32 | 0 | 0 | 11 | 3 | 0 | 0 | 0 | 0 | 0 | 0 | 0 | 0 | 36 | 0 | 0
25 | OCCn1cc(-c2cnc3nnn(Cc4ccc5ncccc5c4)c3n2)cn1 | 0 | 0 | 0 | 0 | 0 | 0 | 0 | 0 | 0 | 11 | 0 | 0 | 0 | 0 | 5 | 0 | 0 | 0 | 0 | 15
26 | Cn1ccc2ncnc(Oc3ccc(NC(=O)Nc4cncc(C(F)(F)F)c4)c(Cl)c3)c21 | 0 | 0 | 0 | 0 | 0 | 0 | 0 | 14 | 0 | 0 | 0 | 51 | 97.7 | 0 | 0 | 0 | 0 | 0 | 0 | 0
27 | CCNCC(Cc1ccccc1)NC(=O)c1cc(Br)c(-c2ccnc3[nH]ccc23)s1.Cl.Cl (stereo not drawn) [GSK1383280] | 41 | 0 | 0 | 23 | 34 | 21 | 19 | 25 | 0 | 16 | 22 | 0 | 39 | 0 | 12 | 0 | 6 | 0 | 0 | 24
28 | CN1CCN(CCCNc2nccc(-c3c(-c4ccc(F)cc4)nn4cc(C(N)=O)ccc34)n2)CC1 [GW622475] | 31 | 0 | 0 | 21 | 37 | 0 | 11 | 30 | 3 | 6 | 17 | 0 | 40 | 0 | 18 | 0 | 0 | 20 | 0 | 0
29 | FC(F)(F)c1cc(Br)cc(Nc2nccc(-c3cnn4ncccc34)n2)c1 [GW810578] | 23 | 0 | 6 | 21 | 28 | 0 | 45 | 59 | 22 | 0 | 7 | 0 | 0 | 39 | 73 | 16 | 52 | 8 | 37 | 98.9
30 | Cn1ccc2ncnc(Oc3ccc(NC(=O)Nc4cccc(C(F)(F)F)c4)c(Cl)c3)c21 | 4 | 0 | 0 | 7 | 0 | 6 | 0 | 0 | 0 | 0 | 5 | 0 | 99.8 | 0 | 5 | 8 | 0 | 0 | 0 | 2
31 | CN(c1ccc2c(c1)nc(NCc1ccc(F)cc1)n2C)c1ccnc(Nc2ccc(CS(C)(=O)=O)cc2)n1.Cl [GW813244] | 0 | 0 | 0 | 0 | 1 | 0 | 0 | 6 | 15 | 94.5 | 92.6 | 0 | 26 | 5 | 6 | 0 | 10 | 22 | 0 | 31
32 | C[C@@H](Oc1cc(-n2cnc3cc(-c4cnn(C)c4)ccc32)sc1C(N)=O)c1ccccc1Cl [GSK580432] | 39 | 0 | 9 | 23 | 25 | 0 | 59 | 90.3 | 23 | 0 | 0 | 0 | 28 | 26 | 20 | 0 | 3 | 18 | 0 | 0
33 | COc1ccc(Nc2nccc(N3CCC(NC(=O)c4cccc(C#N)c4)C3)n2)cc1 (stereo not drawn) [GSK1379730] | 0 | 0 | 0 | 0 | 6 | 0 | 8 | 10 | 0 | 0 | 0 | 0 | 4 | 0 | 26 | 34 | 0 | 36 | 7 | 0
